Targets with a hit are over-represented here; the source holds about 7,900 in all. About 0.6% of all pairs of compound and target were hits. Unmarked numbers belong to inactive results.
Assays:
Experiment in all cases: log2 fold change, soluble protein after heating vs DMSO (PISA); higher = thermal stabilisation; K562 cells, 10 uM, 30 min; active = over 0.2 and 3.5 SD of the protein, either way, in both replicates (recomputed)
[1] = compound: C1=CC=C(C=C1)[C@H](COC2=CC3=C(C=C2)NC(=O)N3)NC(=O)C4=CC=CN(C4=O)CC5=CC(=C(C=C5)F)F
Outline: (§1)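 K562 cells (2×10^6 cells/mL) were treated with 10 μM compound for 30 min, and aliquots were heated for 3 min over 48°C-58°C. Pooled aliquots were extracted in PBS with 0.5% NP-40 at 4°C, and the supernatant after 21,000xg for 90 min was measured by TMTpro 16plex LC-MS/MS with channel sums equalised. Reported thermal stability, relative to control samples and from duplicates, is a log2 fold change.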

[2] = compound: CC1=C(SC2=C1C(=N[C@H](C3=NN=C(N32)C)CC(=O)N)C4=CC=C(C=C4)Cl)C
Outline: as §1

[3] = compound: CC1=C2C(=CC=C1)N=C(N(C2=O)C3=CC=CC=C3C)CN4C=NC5=C(N=CN=C54)N
Outline: as §1

[4] = compound: Cc1sc2c(c1C)C(c1ccc(Cl)cc1)=N[C@@H](CC(=O)OC(C)(C)C)c1nnc(C)n1-2
Outline: as §1

[5] = compound: c1ccc([C@@H]2C[C@H]2NC2CCNCC2)cc1
Outline: as §1

UniProt Q9H300, sequence (Q9H300 whole entry, looked up): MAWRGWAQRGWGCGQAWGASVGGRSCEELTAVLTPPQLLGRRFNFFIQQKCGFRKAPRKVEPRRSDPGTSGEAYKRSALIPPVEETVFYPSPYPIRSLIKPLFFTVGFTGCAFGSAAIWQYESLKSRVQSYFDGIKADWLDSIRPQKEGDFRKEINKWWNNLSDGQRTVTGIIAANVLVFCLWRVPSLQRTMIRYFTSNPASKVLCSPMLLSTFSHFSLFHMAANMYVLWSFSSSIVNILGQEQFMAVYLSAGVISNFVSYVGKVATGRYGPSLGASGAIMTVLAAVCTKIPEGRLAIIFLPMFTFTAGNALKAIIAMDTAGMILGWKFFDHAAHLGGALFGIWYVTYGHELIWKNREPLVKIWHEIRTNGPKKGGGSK
UniProt Q92968, sequence (Q92968 whole entry, looked up): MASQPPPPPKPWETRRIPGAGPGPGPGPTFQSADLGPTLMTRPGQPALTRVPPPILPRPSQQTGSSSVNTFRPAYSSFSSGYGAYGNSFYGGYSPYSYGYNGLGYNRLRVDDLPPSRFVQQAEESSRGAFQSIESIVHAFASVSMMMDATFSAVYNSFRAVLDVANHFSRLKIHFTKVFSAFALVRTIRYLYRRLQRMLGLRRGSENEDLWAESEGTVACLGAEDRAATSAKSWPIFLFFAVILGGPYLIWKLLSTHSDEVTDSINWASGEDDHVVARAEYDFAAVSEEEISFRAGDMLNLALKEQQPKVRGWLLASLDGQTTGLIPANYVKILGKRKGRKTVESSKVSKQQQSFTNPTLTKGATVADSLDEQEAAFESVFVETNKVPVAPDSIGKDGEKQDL
UniProt Q8TAP8, sequence (Q8TAP8 whole entry, looked up): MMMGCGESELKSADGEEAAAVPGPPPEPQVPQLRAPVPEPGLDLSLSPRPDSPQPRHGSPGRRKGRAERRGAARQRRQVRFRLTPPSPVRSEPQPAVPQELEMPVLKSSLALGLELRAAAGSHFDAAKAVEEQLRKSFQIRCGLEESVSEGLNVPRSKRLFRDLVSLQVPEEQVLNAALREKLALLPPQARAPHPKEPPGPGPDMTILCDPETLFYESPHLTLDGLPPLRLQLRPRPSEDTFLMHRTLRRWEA
UniProt Q969N2, sequence (Q969N2 whole entry, looked up): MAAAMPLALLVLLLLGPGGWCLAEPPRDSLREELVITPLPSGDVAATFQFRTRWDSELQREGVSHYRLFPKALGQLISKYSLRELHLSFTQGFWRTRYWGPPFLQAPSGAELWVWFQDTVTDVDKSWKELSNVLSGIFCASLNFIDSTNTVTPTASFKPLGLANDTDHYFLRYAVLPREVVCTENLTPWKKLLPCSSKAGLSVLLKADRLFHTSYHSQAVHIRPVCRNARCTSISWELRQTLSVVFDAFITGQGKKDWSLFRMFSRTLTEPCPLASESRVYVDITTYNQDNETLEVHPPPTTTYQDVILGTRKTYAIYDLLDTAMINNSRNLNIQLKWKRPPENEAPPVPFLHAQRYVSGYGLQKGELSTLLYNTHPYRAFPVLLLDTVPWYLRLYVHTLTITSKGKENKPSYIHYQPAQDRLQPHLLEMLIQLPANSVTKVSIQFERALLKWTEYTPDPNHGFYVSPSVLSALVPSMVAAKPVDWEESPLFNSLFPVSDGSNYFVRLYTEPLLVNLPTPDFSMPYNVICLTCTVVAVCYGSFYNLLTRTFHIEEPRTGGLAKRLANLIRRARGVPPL
UniProt Q6L8Q7, sequence (Q6L8Q7 whole entry, looked up): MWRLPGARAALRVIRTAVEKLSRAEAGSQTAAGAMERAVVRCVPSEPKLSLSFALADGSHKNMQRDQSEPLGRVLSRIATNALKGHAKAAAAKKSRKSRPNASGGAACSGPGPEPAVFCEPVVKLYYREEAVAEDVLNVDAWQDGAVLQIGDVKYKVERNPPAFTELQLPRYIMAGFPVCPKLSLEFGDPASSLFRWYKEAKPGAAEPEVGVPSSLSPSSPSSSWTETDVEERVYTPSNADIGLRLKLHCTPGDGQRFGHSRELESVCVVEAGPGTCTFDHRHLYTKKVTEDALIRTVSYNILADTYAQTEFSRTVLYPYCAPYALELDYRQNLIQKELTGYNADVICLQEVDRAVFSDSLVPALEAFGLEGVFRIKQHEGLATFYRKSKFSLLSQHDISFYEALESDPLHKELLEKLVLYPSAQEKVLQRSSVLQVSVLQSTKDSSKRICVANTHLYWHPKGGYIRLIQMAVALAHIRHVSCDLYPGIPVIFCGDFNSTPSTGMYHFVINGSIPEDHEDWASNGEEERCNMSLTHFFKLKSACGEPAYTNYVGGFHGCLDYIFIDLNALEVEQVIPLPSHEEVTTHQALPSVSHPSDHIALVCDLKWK
UniProt P31321, sequence (P31321 whole entry, looked up): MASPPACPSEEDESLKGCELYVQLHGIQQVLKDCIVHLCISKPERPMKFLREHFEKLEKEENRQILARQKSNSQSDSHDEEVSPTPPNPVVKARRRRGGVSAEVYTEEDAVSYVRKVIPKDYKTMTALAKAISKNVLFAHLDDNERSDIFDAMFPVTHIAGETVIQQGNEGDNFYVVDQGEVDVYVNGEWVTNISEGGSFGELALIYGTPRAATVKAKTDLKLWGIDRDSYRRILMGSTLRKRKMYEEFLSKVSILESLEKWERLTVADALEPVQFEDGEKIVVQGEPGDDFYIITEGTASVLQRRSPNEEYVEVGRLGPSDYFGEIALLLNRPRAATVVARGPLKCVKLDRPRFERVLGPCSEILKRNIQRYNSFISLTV
UniProt P53609, sequence (P53609 whole entry, looked up): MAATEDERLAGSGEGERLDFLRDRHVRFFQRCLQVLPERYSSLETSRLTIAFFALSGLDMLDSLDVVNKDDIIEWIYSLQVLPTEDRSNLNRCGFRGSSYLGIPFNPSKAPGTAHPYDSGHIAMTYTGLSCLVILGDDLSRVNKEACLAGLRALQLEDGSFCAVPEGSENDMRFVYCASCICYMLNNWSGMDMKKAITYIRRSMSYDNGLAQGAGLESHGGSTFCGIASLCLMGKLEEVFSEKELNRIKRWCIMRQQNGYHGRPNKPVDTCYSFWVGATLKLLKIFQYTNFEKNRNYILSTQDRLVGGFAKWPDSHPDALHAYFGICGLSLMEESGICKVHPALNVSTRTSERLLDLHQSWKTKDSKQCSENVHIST

Row | Target | log2 fold change [1] | log2 fold change [2] | log2 fold change [3] | log2 fold change [4] | log2 fold change [5]
1 | PDE12 (UniProt Q6L8Q7) | -0.003 | 0.059 | 0.12 | -0.05 | -0.094
2 | PIGT (UniProt Q969N2) | 0.022 | 0.142 | -0.013 | 0.276 (active) | -0.021
3 | PRKAR1B (UniProt P31321) | 0.21 | -0.026 | 0.059 | 0.019 | -0.061
4 | PARL (UniProt Q9H300) | 0.017 | -0.017 | 0.045 | 0.028 | 0.031
5 | POLR2B (UniProt P30876) | -0.028 | 0.105 | 0.047 | 0.159 | -0.053
6 | PPP1R35 (UniProt Q8TAP8) | 0.01 | 0.006 | 0.067 | 0.03 | 0.362 (active)
7 | PEX13 (UniProt Q92968) | -0.064 | 0.05 | 0.078 | -0.107 | 0.001
8 | PGGT1B (UniProt P53609) | 0.025 | 0.066 | 0.051 | -0.018 | -0.004
9 | POLR2C (UniProt P19387) | -0.091 | 0.125 | -0.023 | 0.155 | -0.092
